Screening data (PubChem)
LASV entry inh: qHTS for Inhibitors of binding or entry into cells for Lassa Virus. Lassa virus pseudotype entry inhibition, cell reporter. Potency, µM (doses to about 37.9 µM), without a hit: at the top dose activity change, negative = inhibition, hits mostly inhibitors. 300,000 tested, 1.2% active. AID 540256, 2011; calls by dose curve; tested in HEK293 cells; further: potency means the concentration at half of the fitted maximal effect; nearly all actives have a fitted effect of over 50% in size
Vaccinia Venus: qHTS for Stage-Specific Inhibitors of Vaccinia Orthopoxvirus: Venus Reporter Primary qHTS | Vaccinia virus Venus reporter expression, fluorescence | Potency, µM (doses to about 36.5 µM), without a hit: top-dose activity change, negative = inhibition, hits mostly inhibitors | 330,000 tested, 0.46% active | AID 720580, 2013; calls by dose curve; tested in A549 cells; further: potency means the concentration at half of the fitted maximal effect; nearly all actives have a fitted effect of over 30% in size
HCV inh: qHTS Assay for Inhibitors of Hepatitis C Virus (HCV). Potency, µM (doses to about 41.8 µM), without a hit: at the top dose activity change, negative = inhibition, actives largely listed as inhibitors. 340,000 tested, 3.4% active. Huh7.5.1 HCVcc-Cre infection, luciferase reporter, 44 h. AID 651820, 2012; active means well fitted inhibition curve with a large enough effect; inconclusive means small, poorly fitted or top-dose-only effect, or another doubt; inactive means no such curve, though single readings can be large or run the other way; further: potency means the concentration at half of the fitted maximal effect
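Cells (1,000/well) were plated 4 h before compound, then infected with HCVcc-Cre virus (~0.5 moi). After 44 h further culture, infection was read as luciferase luminescence following a 15 min substrate incubation at room temperature.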
MARV entry inh: qHTS for inhibitors of binding or entry into cells for Marburg Virus; Potency, µM (highest dose often 37.8 µM), without a hit: top-dose activity change, negative = inhibition, actives largely listed as inhibitors; Marburg virus pseudotyped entry inhibition, cell reporter; 300,000 tested, 1.8% active; calls by dose curve; tested in HEK293 cells; further: potency means the concentration at half of the fitted maximal effect
VACV mCherry inh: qHTS for Stage-Specific Inhibitors of Vaccinia Orthopoxvirus: mCherry Reporter Primary qHTS; Vaccinia virus mCherry reporter infection, fluorescence; Potency, µM (highest dose often 36.5 µM), inactives show top-dose activity change, negative = inhibition, hits mostly inhibitors; 310,000 tested, 0.63% active; AID 720579, 2013; calls by dose curve; tested in A549 cells; further: potency means the concentration at half of the fitted maximal effect; nearly all actives have a fitted effect of over 35% in size
HCMV antiviral: qHTS Assay for inhibitors of the human cytomegalovirus (HCMV); HFF cells, HCMV-luciferase reporter, 72 h; stronger effect = lower value; activity change, negative = inhibition, % at 57.5 µM; AID 1259415, 2018; 410,000 tested, 4.5% active; in the data active means activity change below about -60%; inconclusive means no clear call, values can overlap the other calls; inactive means above about -39%
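Compounds were evaluated in HFFs infected with an HCMV luciferase reporter virus (MOI 1 PFU/cell). Luciferase in lysates collected 72 h post infection served as the replication measure.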
Starred values were filed as active, the others as inactive; i = inactive; ? = inconclusive; / = no result given; + = active, no number; ! = not confirmed by another sample; [ ] = another dose, or the depositor's remark. Most compounds without a hit are left out; they make up all but 7.8% or so of the library. On the % scale 0 is the no-effect control and ±100 the full control effect.

SMILES	LASV entry inh	Vaccinia Venus	HCV inh	MARV entry inh	VACV mCherry inh	HCMV antiviral
CCOc1cc(/C=N/NC(=O)Cc2ccc(C(F)(F)F)cc2[N+](=O)[O-])ccc1O	-2%	-10%	-26%	2%	i	-61*
Cc1ccc(NC(=O)c2oc3ccc(S(=O)(=O)N4CCOCC4)cc3c2C)c(C)c1	?	-14%	-3%	-8%[46.1 µM]	-11%	-22
CCOC(=O)N1CCN(c2ccc(F)cc2[N+](=O)[O-])CC1	-11%	-25%	3%	-28%	-19%	?
COC(=O)c1cccc(NS(=O)(=O)c2cccs2)c1C	3%	/	17%	-8%	/	55
CC#CCOC(=O)c1c(C)nc2sc3c(c2c1N)CC[C@@H](O)C3	/	3.5µM*	/	-38%	?	/
COc1cc2c(NC3CCN(C(C)C)CC3)nc(N3CCCN(C)CC3)nc2cc1OCCOCCN(C)C	/	1.8µM*	/	/	1.6µM*	/
COc1ccc(Oc2nccc(-c3ccc(Cl)cc3)n2)cc1	-21%	4%	1%	3%	/	-37
Cn1cc(CN2CCC(C3(c4ccccn4)NC(=O)N(CC4CCCO4)C3=O)CC2)c2ccccc21 (stereo not given)	/	-15%	/	/	i	/
Cc1c(C=C2C(=O)c3ccccc3C2=O)cc(C#N)n1C	/	/	5%	/	/	/
Cc1nc2ccccc2n1CC(=O)NC1CCCCCC1	/	/	?	/	/	-62*
O=c1c2ccccc2cnn1CCOc1ccccc1	0.28µM*	-10%	24%	2.1µM*	i	-87*
Cc1cc(OCCNCCO)cc(C)c1Cl	-23%	-12%	?	?	/	3
COc1ccc(S(=O)(=O)N2CC3CC(C2)c2cccc(=O)n2C3)cc1 (stereo not given)	-9%	-1%	13%	-26%[46.1 µM]	6%	-65*
CN(C)c1ccc(C=c2c3ccccc3n3c2cc(-c2ccc(Cl)cc2)[n+]3C)cc1	?	50%	?	?	7%	-99*
CN(CC1CCCCC1)[C@@H]1CC[C@@]23CCCN2C(=O)CCC[C@H]3[C@H]1Cc1ccccc1	/	/	/	/	/	27
COC(=O)c1[nH]c2cc(OC)ccc2c1NC(=O)c1c(F)cccc1F	/	/	13µM*	/	/	-16
CCOC(=O)c1cc(-c2ccc(F)cc2)n(CCC(=O)NC2CCN(Cc3ccccc3)CC2)c1C	?	/	4µM*	?	/	-20
CC12CCC(C(=O)Nc3ccccc3)(C(Br)C1=O)C2(C)C (stereo not given)	-2%	-23%	14%	?	-1%	?
CCc1nn(CC(=O)N2CCCCC2)c(=O)c2cc3sc(C)cc3n12	/	0%	/	?	-9%	-5
CCCC(=O)NC(=S)Nc1cccc2c(O)cccc12	1%[46.1 µM]	-12%	-7%	0%[46.1 µM]	-19%	-99*
CC(C)C[C@@H]1COc2cc(NCCO)ccc2S(=O)(=O)N1	/	/	/	/	/	-7
CCOC(=O)c1cc(CC)sc1/N=C/C1C(=O)CCCC1=O	1%[46.1 µM]	-10%	-2%	1%[46.1 µM]	-8%	-22
Cc1ccc(-n2c3c(c(=O)[nH]c2=O)C(NC(=O)c2ccccc2F)(C(F)(F)F)C(=O)N3)cc1C (stereo not given)	10%[46.1 µM]	7%	/	-7%[46.1 µM]	7%	-5
Cc1ccc(-c2nc(-c3ccccn3)no2)cc1	0.32µM*	-14%	?	1.1µM*	-18%	-91*
O=C1N(Cc2cccc(Cl)c2)C[C@@H]2C[C@@H](c3cccc4ncccc34)N3CCC[C@@]123	?	-14%	11µM*	?	-18%	-19
SMILES	LASV entry inh	Vaccinia Venus	HCV inh	MARV entry inh	VACV mCherry inh	HCMV antiviral
CCc1cccc(NC(=O)c2ccc3c(=O)n4nc(Nc5ccccc5OC)sc4nc3c2)c1	?	4µM*	/	/	4µM*	-88*
COc1cc(/C=C2/C(=O)N(C)C(=S)N2C)ccc1OCc1cccc(F)c1	-7%[46.1 µM]	6%	?	7%[46.1 µM]	-14%	-68*
CC(=O)Nc1c(Br)cc2c(c1Br)Cc1cc([N+](=O)[O-])ccc1-2	-10%[46.1 µM]	-8%	?	-19%[46.1 µM]	?	50
CC1CCCC(C)N1CCCNC(=O)c1ccc2c(c1)NC(=O)c1ccccc1S2 (stereo not given)	-6%[46.1 µM]	-27%	?	?	-15%	-29
O=C(c1ccc(F)cc1)N1CCC(C(=O)N2CCN(Cc3ccc4c(c3)OCO4)CC2)CC1	8%	-20%	?	-2%	i	-1
CCn1cc([N+](=O)[O-])c(C(=O)N2CCOCC2)n1	?	-3%	5%	?	-20%	-11
Cc1c(C(=O)NCCc2ccc(Cl)cc2)sc2nc3n(c(=O)c12)CCCC3	?	-6%	/	/	-20%	?
CC(C)C(C)(C#N)NC(=O)CSc1ncnc2sc(-c3ccccc3)cc12 (stereo not given)	-17%	?	13µM*	-26%	?	-33
CCCCOc1ccc(C(=O)NCC(=O)NCC(c2cccs2)N2CCOCC2)cc1 (stereo not given)	/	/	-2%	/	/	+
COc1ccc(-c2cc(C(C)=O)c(C)n2CCC(=O)Nc2ccc(C)cc2Cl)cc1	-1%[46.1 µM]	-9%	/	/	-13%	?
Cc1cccc(OCC(=O)OCc2cc(=O)n3nc(C4CCCCC4)sc3n2)c1	9%[46.1 µM]	-7%	/	/	-5%	23
Cc1cccc(-c2nc(C#N)c(N3CCC(C)CC3)o2)c1	19%[46.1 µM]	-3%	5%	-6%[46.1 µM]	-8%	-39
COc1ccc(S(=O)(=O)N2CCOCC2)cc1	/	-5%	/	/	-14%	/
CCOc1ccc(CNCCCSc2nnnn2C)cc1OC	8%[46.1 µM]	-20%	/	11%[46.1 µM]	-20%	5
COc1ccc(CN2Cc3cnnn3-c3ccccc3C2C#N)cc1 (stereo not given)	/	-16%	4µM*	/	?	-110*
CCC(CC)C(=O)Nc1c(C(=O)N2CCN(c3ccccc3)CC2)oc2ccccc12	?	-17%	3%	?	-24%	-79*!
COc1cc2c(NC3CCN(C)CC3)nc(N3CCCCC3)nc2cc1OCCCN(C)C	/	10µM*	/	/	?	/
Cc1ccc(S(=O)(=O)N(C)c2ccc(OCC(=O)Nc3nc(-c4ccccc4)cs3)cc2)cc1	?	-14%	?	?	-20%	-16
O=C(NCc1ccc(F)cc1)C(=O)NCC1CCCN1S(=O)(=O)c1ccccc1 (stereo not given)	?	-23%	-11%[8.37 µM]	?	-7%	17
Cc1ccc(NC(=O)Cn2cc(C(=O)c3ccco3)c3ccccc32)cc1	?	-13%[7.34 µM]	/	/	-12%[7.34 µM]	?
CCN(CC)C(=O)CSc1ncnc2sc(-c3ccccc3)cc12	-1%	/	13µM*	?	/	-38
O=C(Nc1cc2c3c(c1)CC(=O)N3CCC2)c1ccc(Br)cc1	-3%	-18%	-9%	-9%	-23%	0
